# The supplement of paper PMC8728848
# Only a selection was taken, and the strongest signals are over-represented in it overall.
# Assays:
# Assay in all cases: glycan array binding signal (z-score within array); higher = stronger binding
# Details in all cases: glycan notation: IUPAC condensed, linker removed
# [1] = target: GlcNAc(a1-4)Gal(b1-4)GlcNAc(b1-3)Gal(b1-4)GlcNAc
# How it was run: (§1)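 Glycan array data were curated from 3228 arrays in the Consortium for Functional Glycomics database and kept only where the protein sequence was available. Glycan names were converted to IUPAC-condensed notation, and columns mapping to the same glycan were averaged. The binding signal is a within-array Z-score, averaged across arrays of the same protein sequence at different concentrations or buffers and across linkers. Negative Z-scores can be read as non-binding.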
# [2] = target: GlcNAc(b1-2)Man(a1-3)[GlcNAc(b1-4)][GlcNAc(b1-2)Man(a1-6)]Man(b1-4)GlcNAc(b1-4)[Fuc(a1-6)]GlcNAc
# How it was run: as §1
# [3] = target: GlcNAc(b1-3)Gal(b1-4)GlcNAc(b1-2)[GlcNAc(b1-3)Gal(b1-4)GlcNAc(b1-6)]Man(a1-6)[GlcNAc(b1-3)Gal(b1-4)GlcNAc(b1-2)Man(a1-3)]Man(b1-4)GlcNAc(b1-4)GlcNAc
# How it was run: as §1
# [4] = target: GlcNAc(b1-3)Gal(b1-4)GlcNAc(b1-3)Gal(b1-4)GlcNAc
# How it was run: as §1
# [5] = target: GlcNAc(b1-3)Gal(b1-4)GlcNAc(b1-3)Gal(b1-4)GlcNAc(b1-3)Gal(b1-4)GlcNAc(b1-3)Gal(b1-4)GlcNAc(b1-2)Man(a1-3)[GlcNAc(b1-3)Gal(b1-4)GlcNAc(b1-3)Gal(b1-4)GlcNAc(b1-3)Gal(b1-4)GlcNAc(b1-3)Gal(b1-4)GlcNAc(b1-2)Man(a1-6)]Man(b1-4)GlcNAc(b1-4)[Fuc(a1-6)]GlcNAc
# How it was run: as §1
# [6] = target: GlcNAc(b1-3)Gal(b1-4)GlcNAc(b1-3)[GlcNAc(b1-3)Gal(b1-4)GlcNAc(b1-3)]GalNAc
# How it was run: as §1
# [7] = target: GlcNAc(b1-3)Gal(b1-4)GlcNAc(b1-6)[Gal(b1-3)]GalNAc
# How it was run: as §1
# GlcNAc(b1-3)Man = target: GlcNAc(b1-3)Man
# How it was run: as §1
# [8] = target: Man(a1-2)Man(a1-3)[Man(a1-2)Man(a1-6)]Man
# How it was run: as §1
# [9] = target: Man(a1-2)Man(a1-3)[Man(a1-2)Man(a1-6)]Man(a1-6)[Man(a1-2)Man(a1-2)Man(a1-3)]Man(b1-4)GlcNAc(b1-4)GlcNAc
# How it was run: as §1
# [10] = target: Man(a1-2)Man(a1-6)[Man(a1-3)]Man(a1-6)[Man(a1-2)Man(a1-2)Man(a1-3)]Man
# How it was run: as §1
# [11] = target: Man(a1-3)[Man(a1-6)]Man(b1-4)GlcNAc(b1-4)GlcNAc
# How it was run: as §1
# [12] = target: Man(a1-3)[Man(a1-6)]Man(b1-4)GlcNAc(b1-4)[Fuc(a1-6)]GlcNAc
# How it was run: as §1
# Neu5Ac(a2-3)Gal = target: Neu5Ac(a2-3)Gal
# How it was run: as §1
# [13] = target: Neu5Ac(a2-3)Gal(b1-3)GalNAc
# How it was run: as §1
# [14] = target: Neu5Ac(a2-3)Gal(b1-3)GlcNAc(b1-3)Gal(b1-3)GlcNAc
# How it was run: as §1
# [15] = target: Neu5Ac(a2-3)Gal(b1-4)GlcNAc(b1-2)Man
# How it was run: as §1
# [16] = target: Neu5Ac(a2-3)Gal(b1-4)GlcNAc(b1-3)Gal(b1-4)GlcNAc(b1-6)[Gal(b1-3)]GalNAc
# How it was run: as §1
# [17] = target: Neu5Ac(a2-3)Gal(b1-4)GlcNAc(b1-6)[Neu5Ac(a2-3)Gal(b1-3)]GalNAc
# How it was run: as §1
# [18] = target: Neu5Ac(a2-3)Gal(b1-4)[Fuc(a1-3)]GlcNAc(b1-3)GalNAc
# How it was run: as §1
# [19] = target: Neu5Ac(a2-3)Gal6S(b1-4)GlcNAc
# How it was run: as §1
# [20] = target: Neu5Ac(a2-3)[GalNAc(b1-4)]Gal(b1-4)GlcNAc
# How it was run: as §1
# [21] = target: Neu5Ac(a2-6)Gal(b1-4)GlcNAc(b1-2)Man(a1-3)Man(b1-4)GlcNAc(b1-4)GlcNAc
# How it was run: as §1
# [22] = target: Neu5Ac(a2-6)Gal(b1-4)GlcNAc(b1-2)Man(a1-3)[GlcNAc(b1-2)Man(a1-6)]Man(b1-4)GlcNAc(b1-4)GlcNAc
# How it was run: as §1
# [23] = target: Neu5Ac(a2-6)Gal(b1-4)GlcNAc(b1-2)Man(a1-6)Man(b1-4)GlcNAc(b1-4)GlcNAc
# How it was run: as §1
# [24] = target: Neu5Ac(a2-6)Gal(b1-4)GlcNAc(b1-2)Man(a1-6)[Man(a1-3)]Man(b1-4)GlcNAc(b1-4)GlcNAc
# How it was run: as §1
# [25] = target: Neu5Ac(a2-6)Gal(b1-4)GlcNAc(b1-6)[Gal(b1-3)]GalNAc
# How it was run: as §1
# [26] = target: Neu5Ac(a2-6)GlcNAc(b1-4)GlcNAc(b1-4)GlcNAc
# How it was run: as §1
# Neu5Ac(b2-6)GalNAc = target: Neu5Ac(b2-6)GalNAc
# How it was run: as §1
# [27] = target: Neu5Gc(a2-8)Neu5Gc(a2-3)Gal(b1-4)GlcNAc(b1-3)Gal(b1-4)GlcNAc
# How it was run: as §1
binder,measurement,setting,value
AidA (Burkholderia cenocepacia) (protein) MSRVTDVLVSFDTETILKKYPNPSKNPAAPTLIDWRYVYMVTNQDNVISGQAGGELDLKAQVGDLIRWRETSLSLGFENQVVFYKFIGNVGNDLISTPTPRVAEASIPVPNTSKPEVPTCQKVANYYWSSECLKVGRVTYHFQFQIIDRNCQSQGCFSWDPFISIHN,glycan array binding signal (z-score),[1],0.177
same,glycan array binding signal (z-score),[2],-0.375
same,glycan array binding signal (z-score),[3],2.61
same,glycan array binding signal (z-score),[4],0.86
same,glycan array binding signal (z-score),[5],-0.735
same,glycan array binding signal (z-score),[6],-0.928
same,glycan array binding signal (z-score),[7],-0.57
same,glycan array binding signal (z-score),GlcNAc(b1-3)Man,-0.022
same,glycan array binding signal (z-score),[8],-0.113
same,glycan array binding signal (z-score),[9],0.274
same,glycan array binding signal (z-score),[10],-0.364
same,glycan array binding signal (z-score),[11],-0.131
same,glycan array binding signal (z-score),[12],1.97
same,glycan array binding signal (z-score),Neu5Ac(a2-3)Gal,-0.347
same,glycan array binding signal (z-score),[13],-0.739
same,glycan array binding signal (z-score),[14],-0.146
same,glycan array binding signal (z-score),[15],1.58
same,glycan array binding signal (z-score),[16],-0.559
same,glycan array binding signal (z-score),[17],-0.108
same,glycan array binding signal (z-score),[18],1.86
same,glycan array binding signal (z-score),[19],-0.261
same,glycan array binding signal (z-score),[20],-0.388
same,glycan array binding signal (z-score),[21],-0.123
same,glycan array binding signal (z-score),[22],-0.443
same,glycan array binding signal (z-score),[23],-0.428
same,glycan array binding signal (z-score),[24],0.17
same,glycan array binding signal (z-score),[25],-0.153
same,glycan array binding signal (z-score),[26],-0.74
same,glycan array binding signal (z-score),Neu5Ac(b2-6)GalNAc,0.412
same,glycan array binding signal (z-score),[27],-0.459
